Results published in PubChem BioAssay AID449762 (Southern Research Specialized Biocontainment Screening …, 2010).
Screen size: about 330,000 compounds; about 1,900 (0.58%) were called active. Roughly 4% stayed inconclusive and do not appear here. Only a sample is shown. Entries with a potency or affinity are not part of this list. Values without a mark were called inactive. Cut-off read from the data, not from the text of the source: inconclusive = inhibition above about 70% without an active follow-up result; inactive = below that.

Test: M. tuberculosis growth inhibition, HTS (AID 449762);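 note: bacterial growth assessed after seven days of incubation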
Settings: M. tuberculosis H37Rv growth inhibition, 7H9 media; at 25 µM; stronger effect = higher value

| Compound | inhibition [%] |
| --- | --- |
| CCC(C)(C)NC(=O)C(c1ccncc1)N(Cc1ccc(C)cc1)C(=O)c1csnn1 (stereo unspecified) | -0.23 |
| N#CCNc1ccc([N+](=O)[O-])cc1C#N | 2.63 |
| COc1cc2c(cc1OC)C(C)N(C(=O)c1cc3c(s1)-c1c(C)cccc1OC3)CC2 (stereo unspecified) | 60.6 |
| Cc1ccc(C(=O)N/C(=C\c2cccc([N+](=O)[O-])c2)C(=O)OCN2C(=O)c3ccccc3C2=O)cc1 | 9.25 |
| Cc1ccc(C(=O)N/C(=C/c2ccco2)C(=O)O)cc1 | 0.79 |
| CS/C(=C\[N+](=O)[O-])Nc1ccc(Cl)cc1 | 55.3 |
| NN/C(=C\[N+](=O)[O-])Nc1ccccc1 | 69.9 |
| CC(Sc1nnc(-c2cccs2)n1-c1ccccc1)C(=O)NCc1ccc2c(c1)OCO2 (stereo unspecified) | -16.1 |
| CCCCOc1ccc(C(=O)Nc2ccc(N3CCN(C(=O)C(C)C)CC3)cc2)cc1 | 11.1 |
| Cc1cc(Nc2ccccc2Cl)nc(-c2ccccc2O)n1 | 57.3 |
| Cc1cc(OC2CCCCC2)nc(-c2ccccc2O)n1 | -9.08 |
| O=C(Cn1nc(Cl)nc1Cl)c1ccc2c(c1)OCCO2 | 60.7 |
| O=C(Cn1ncc(Cl)c(Cl)c1=O)N1CCOCC1 | 2.21 |
| CCOC(=O)c1sc(=NC(=O)c2ccc(C)c(C)c2)n(C)c1C | 31.6 |
| O=C(N/N=C/c1c[nH]c2ccccc12)c1sc2ccccc2c1Cl | 1.35 |
| O=C(N/N=C/c1cccnc1)c1sc2ccccc2c1Cl | 66 |
| CC(=O)NCCc1nc2cc(NC(=O)c3ccccc3Cl)ccc2n1C | -3.12 |
| Cc1cc(C(C)(C)C)oc1C(=O)OCC(=O)NC1CCCCC1 | 7.47 |
| CS(=O)(=O)N1c2ccccc2[C@]2([C@@]34C[C@H]5C(=O)N[C@@H](Cc6ccccc6)C(=O)N5[C@@H]3N(S(C)(=O)=O)c3ccccc34)C[C@H]3C(=O)N[C@@H](Cc4ccccc4)C(=O)N3[C@H]12 | -2.63 |
| CN1C(=O)[C@@H]2C[C@@]3([C@@]45C[C@H]6C(=O)N(C)[C@@H](Cc7ccccc7)C(=O)N6[C@@H]4Nc4ccccc45)c4ccccc4N[C@H]3N2C(=O)[C@@H]1Cc1ccccc1 | 11.8 |
| CCCCC1S/C(=N/N=C/c2ccco2)NC1=O (stereo unspecified) | 4.46 |
| Cc1ccc(Cn2ccsc2=NC(=O)COC(=O)C(C)C)cc1 | -7.15 |
| CCC(=O)OCC(=O)N=c1sccn1Cc1ccc(C)cc1 | 6.77 |

| Compound | inhibition [%] |
| --- | --- |
| CN(Cc1nc2ccccc2[nH]1)C(=O)C1CCC(=O)N(CCc2cccc(F)c2)C1 (stereo unspecified) | -0.88 |
| COc1ccccc1CN1CC(C(=O)N(C)CCc2nc3ccc(F)cc3[nH]2)CCC1=O (stereo unspecified) | 8.31 |
| Cc1cccc(NC(=S)NCC(C)CSc2ccc(Cl)cc2)c1 (stereo unspecified) | 10.5 |
| COc1cccc(C2NC(=O)NC(C)=C2C(=O)OCC2CCCCC2)c1 (stereo unspecified) | -17.1 |
| O=C(CSc1cccc(C(F)(F)F)c1)Nc1ccc(Cl)cc1Cl | -3.06 |
| COC(=O)[C@@H](NC(=O)N1CCN(c2cccc(C(F)(F)F)c2)CC1)C(C)C | 5.31 |
| COC(=O)[C@H](CC(C)C)NC(=O)N1CCN(c2cccc(C(F)(F)F)c2)CC1 | 1.6 |
| Clc1ccccc1-c1nnc2n1CCCCC2 | -3.29 |
| Oc1ccccc1-c1nnc2n1CCCCC2 | -9.99 |
| CCOc1cc(N2CCOCC2)c(OCC)cc1NC(=O)CN1C(=O)NC(C)(C2CC2)C1=O (stereo unspecified) | 8.07 |
| Cc1ccc(C)c(Nc2ccc(C(=O)NCCc3ccccc3)cn2)c1 | 4.16 |
| O=C(CCN=C1NS(=O)(=O)c2ccccc21)Nc1ccc(F)cc1Cl | 7.31 |
| c1ccc2c(c1)CCN(c1nc3cc4c(cc3s1)OCO4)C2 | 38.1 |
| c1ccc(N2CCN(c3nc4cc5c(cc4s3)OCCO5)CC2)cc1 | 5.85 |
| COc1ccc(S(=O)(=O)N2CCN(CC(=O)N3CCc4ccccc4C3)CC2)cc1OC | -1.57 |
| CCCC(=O)NNC(=O)CC(=O)Nc1ccccc1C(=O)O | 2.33 |
| O=C(NC(=S)Nc1cccc2ncccc12)c1ccccc1 | 0.24 |
| O=C(NC(=S)Nc1cccc2cnccc12)c1ccccc1 | 5.56 |
| CNC(=O)Cc1nc2ccccc2n1CC(=O)Nc1cc(C)cc(C)c1 | -9.59 |
| COc1ccc(CN2[C@@H](CC(C)=O)c3cc(C(F)(F)F)ccc3S2(=O)=O)cc1 | -4.65 |
| Cc1nnnn1-c1ccc(CC(=O)O)cc1 | -0.97 |
| CC(C)(C)OC(=O)NCCCCCc1nnc(SCc2ccccc2)o1 | 68.1 |
| Cc1ccc(CSc2nnc(CCNC(=O)OC(C)(C)C)o2)cc1 | 6.64 |

| Compound | inhibition [%] |
| --- | --- |
| CCCCn1c(O)c(C(=O)/C=C/c2ccc3c(c2)OCO3)c(=O)[nH]c1=O | 1 |
| O=C(/C=C/c1c[nH]c2ccccc12)c1c(O)n(CCc2ccccc2)c(=O)[nH]c1=O | 35.3 |
| COCCNC(=O)c1ccc(NC(=O)C2(c3ccccc3)CCCC2)cc1 | 40.9 |
| CCn1c(CSCc2ccc(C)cc2)n[nH]c1=S | 3.1 |
| CC1(C)CCC[C@]2(C)[C@H]3Cc4cc(O)ccc4O[C@]3(C)CC[C@@H]12 | 6.49 |
| Cc1cc(/C=N/n2cnnc2)c(C)n1-c1ccc(Cl)cc1 | -4.08 |
| Cc1cc(/C=N/n2cnnc2)c(C)n1-c1ccc(OCc2ccc(F)cc2)cc1 | -2.12 |
| O=C(CCCC(=O)OCC(=O)c1ccc(Cl)cc1)NC1CCCCC1 | 30.8 |
| COc1ccc(C2(C#N)CCC(=O)N2c2ccccc2)cc1 (stereo unspecified) | 5.44 |
| COc1ccc(Nc2nc(-c3ccc(OC)cc3)c(CCC(=O)O)s2)cc1 | 26.3 |
| COC(=O)CCc1sc(Nc2ccccc2)nc1-c1ccc(OC)cc1 | 52.4 |
| O=C(CCCN1C(=O)c2ccccc2C1=O)N1CCN(c2ccccn2)CC1 | -8.5 |
| Cn1c(=O)c2c(nc(NCC3CCCO3)n2C)n(C)c1=O (stereo unspecified) | -5.47 |
| Cc1ccc(C(=O)c2coc3ccc(O)cc23)cc1 | 2.44 |
| C[C@@H](NC(=O)[C@@H]1Cc2ccccc2CN1)C(=O)Nc1ccc2c(c1)OCCO2 | 8.26 |
| Cc1[nH]c2ccc(OC(F)(F)F)cc2c1CCNCc1cccc([N+](=O)[O-])c1 | 62.9 |
| COc1ccc(CNCCc2c(C)[nH]c3ccc(OC(F)(F)F)cc23)c(OC)c1 | 35.2 |
| C(=NC12CN3CN(CN(C3)C1)C2)c1ccc2c(c1)OCO2 | -3.64 |
| COC(=O)C1=C(c2ccc(F)cc2OCc2ccccc2)C[C@@H]2CC[C@H]1N2C(=O)NCc1ccc(F)cc1 | -5.1 |
| CC(Sc1nc(-c2ccccc2)nc2c1COC(C)(C)C2)C(=O)N1CCOCC1 (stereo unspecified) | -20.2 |
| O=c1c2cnn(-c3ccccc3)c2nc(-c2cccs2)n1-c1ccc(Br)cc1 | 1.78 |
| O=c1oc(-c2cccs2)nc2ccccc12 | -3.68 |
| Cc1ccc(-n2c(C)cc(/C=N/NC(=O)c3ccc(CN4CCOCC4)cc3)c2C)cc1 | -0.81 |

| Compound | inhibition [%] |
| --- | --- |
| COc1cc(NC(=O)Cn2cnc(S(=O)(=O)N3CCOCC3)c2)cc(OC)c1OC | -1.58 |
| O=C1C(O)=C(O)C(=O)c2ccccc21 | -1.99 |
| O=C1c2ccccc2-c2cccnc21 | -8.77 |
| CCC1CCCCN1C(=S)NCc1ccccc1 (stereo unspecified) | -0.48 |
| CN(C)CCOc1cc(Cl)cc(Cl)c1 | 10 |
| Cc1nc2c(C(=O)N3CCN(c4ccccn4)CC3)cnn2c(C)c1Cc1cccc(Cl)c1 | 48.5 |
| O=C(NCc1cccnc1)/C(=C/c1ccc(-c2cccc(C(F)(F)F)c2)o1)NC(=O)c1ccccc1 | 11.6 |
| Cc1ccc(C(=O)N/C(=C\c2ccco2)C(=O)NCc2cccnc2)cc1 | -2.29 |
| CCOC(=O)N1CCN(C(=O)CSc2ccc(C(=O)OC)cc2[N+](=O)[O-])CC1 | -7.7 |
| Clc1ccccc1Cc1noc(CN2CCN(Cc3ccccn3)CC2)n1 | 2.36 |
| CC(C)(C)c1ccc(C(=O)NC2CCS(=O)(=O)C2)cc1 (stereo unspecified) | 1.38 |
| Cc1nn(-c2ccccc2)c(N)c1C(c1ccccc1)c1c(C)nn(-c2ccccc2)c1N | 5.62 |
| Cc1ccc(C(c2c(C)nn(-c3ccccc3)c2N)c2c(C)nn(-c3ccccc3)c2N)cc1 | 23.1 |
| COc1ccc(OC)c(C(=O)COC(=O)CNC(=O)c2ccccc2)c1 | -2.57 |
| O=C(Nc1ccccc1)N1CCCN(c2c(Cl)cncc2Cl)CC1 | 2.69 |
| O=C(CN1CCN(Cc2ccccc2Cl)CC1)N/N=C/C=C\c1ccccc1[N+](=O)[O-] | 3.7 |
| O=C(CN1CCN(Cc2ccccc2)CC1)N/N=C/C=C/c1ccccc1[N+](=O)[O-] | 12 |
| CCSc1nnc(NC(=O)c2nc3nc(C)cc(C)n3n2)s1 | -7.36 |
| Cc1ccccc1OCC(=O)OCC(=O)Nc1ccc2c(c1)OCCO2 | -7.86 |
| Cc1ccc2c(c1)c1ncnc(N3CCN(c4ccccc4)CC3)c1n2C | 0.15 |
| Cc1ccc2c(c1)c1ncnc(N3CCOCC3)c1n2C | -0.66 |
| CC(=O)Nc1ccc(-c2csc(Nc3ncccn3)n2)cc1 | 10.8 |
